Reference: the supplement of paper PMC4466140

How the values were obtained:
Test in all cases: SPOT peptide array binding signal intensity (averaged, normalized) (arbitrary units (background-subtracted, floor 0; scale differs between SH3 domains)); higher = stronger binding of the SH3 domain to the peptide
CaNbp2 = biological target: CaNbp2
Method: (§1)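 GST-tagged SH3 domains from S. cerevisiae (Sc), A. gossypii (Ag), C. albicans (Ca) and S. pombe (Sp) were incubated at 10 ug/ml overnight at 4 C on cellulose SPOT membranes carrying 292 synthetic 15-mer peptides mined from the S. cerevisiae proteome (cysteines replaced by serines). Binding was detected with anti-GST antibody, HRP secondary and chemiluminescence, quantified with Genespotter, and reported as normalized spot intensities averaged over biological replicates.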

CaRvs167 = biological target: CaRvs167
Method: as §1

CaRvs167-3 = biological target: CaRvs167-3
Method: as §1

CaSho1 = biological target: CaSho1
Method: as §1

CaSla1-D1-D2 = biological target: CaSla1-D1-D2
Method: as §1

CaSla1-D3 = biological target: CaSla1-D3
Method: as §1

ScAbp1 = biological target: ScAbp1
Method: as §1

ScBbc1 = biological target: ScBbc1
Method: as §1

ScBem1-D1 = biological target: ScBem1-D1
Method: as §1

ScBzz1-D1 = biological target: ScBzz1-D1
Method: as §1

ScBzz1-D2 = biological target: ScBzz1-D2
Method: as §1

ScCyk3 = biological target: ScCyk3
Method: as §1

ScFus1 = biological target: ScFus1
Method: as §1

ScHof1 = biological target: ScHof1
Method: as §1

ScHse1 = biological target: ScHse1
Method: as §1

ScLsb1 = biological target: ScLsb1
Method: as §1

ScLsb2 = biological target: ScLsb2
Method: as §1

ScLsb3 = biological target: ScLsb3
Method: as §1

ScLsb4 = biological target: ScLsb4
Method: as §1

ScMyo3 = biological target: ScMyo3
Method: as §1

ScMyo5 = biological target: ScMyo5
Method: as §1

ScNbp2 = biological target: ScNbp2
Method: as §1

ScPex13 = biological target: ScPex13
Method: as §1

ScRvs167 = biological target: ScRvs167
Method: as §1

ScSho1 = biological target: ScSho1
Method: as §1

ScSla1-D1-D2 = biological target: ScSla1-D1-D2
Method: as §1

ScSla1-D3 = biological target: ScSla1-D3
Method: as §1

SpAbp1-D1 = biological target: SpAbp1-D1
Method: as §1

SpBbc1 = biological target: SpBbc1
Method: as §1

SpBzz1-D1 = biological target: SpBzz1-D1
Method: as §1

SpBzz1-D2 = biological target: SpBzz1-D2
Method: as §1

SpCyk3 = biological target: SpCyk3
Method: as §1

SpHof1 = biological target: SpHof1
Method: as §1

SpHof1-2 = biological target: SpHof1-2
Method: as §1

SpHof1-3 = biological target: SpHof1-3
Method: as §1

SpHse1 = biological target: SpHse1
Method: as §1

SpLsb1 = biological target: SpLsb1
Method: as §1

SpLsb4 = biological target: SpLsb4
Method: as §1

SpMyo1 = biological target: SpMyo1
Method: as §1

SpNbp2 = biological target: SpNbp2
Method: as §1

SpPex13 = biological target: SpPex13
Method: as §1

SpRvs167 = biological target: SpRvs167
Method: as §1

SpSla1-D1-D2 = biological target: SpSla1-D1-D2
Method: as §1

SpSla1-D3 = biological target: SpSla1-D3
Method: as §1

AgAbp1 = biological target: AgAbp1
Method: as §1

AgBbc1 = biological target: AgBbc1
Method: as §1

AgBem1-D1 = biological target: AgBem1-D1
Method: as §1

AgBzz1-D1 = biological target: AgBzz1-D1
Method: as §1

AgBzz1-D2 = biological target: AgBzz1-D2
Method: as §1

AgCyk3 = biological target: AgCyk3
Method: as §1

AgFus1 = biological target: AgFus1
Method: as §1

AgHof1 = biological target: AgHof1
Method: as §1

AgHse1 = biological target: AgHse1
Method: as §1

AgLsb1 = biological target: AgLsb1
Method: as §1

AgLsb4 = biological target: AgLsb4
Method: as §1

AgMyo5 = biological target: AgMyo5
Method: as §1

AgNbp2 = biological target: AgNbp2
Method: as §1

AgRvs167 = biological target: AgRvs167
Method: as §1

AgSho1 = biological target: AgSho1
Method: as §1

AgSla1-D1-D2 = biological target: AgSla1-D1-D2
Method: as §1

AgSla1-D3 = biological target: AgSla1-D3
Method: as §1

CaAbp1-D1 = biological target: CaAbp1-D1
Method: as §1

CaAbp1-D2 = biological target: CaAbp1-D2
Method: as §1

CaBbc1 = biological target: CaBbc1
Method: as §1

CaBem1-D1 = biological target: CaBem1-D1
Method: as §1

CaBzz1-D1 = biological target: CaBzz1-D1
Method: as §1

CaBzz1-D2 = biological target: CaBzz1-D2
Method: as §1

CaCyk3 = biological target: CaCyk3
Method: as §1

CaFus1 = biological target: CaFus1
Method: as §1

CaHof1 = biological target: CaHof1
Method: as §1

CaHse1 = biological target: CaHse1
Method: as §1

CaLsb1 = biological target: CaLsb1
Method: as §1

CaLsb4 = biological target: CaLsb4
Method: as §1

CaMyo5 = biological target: CaMyo5
Method: as §1

B1: unnamed (peptide)
chain: LKVTPGRRAPTISKI
SPOT peptide array binding signal intensity (CaNbp2): 2720
SPOT peptide array binding signal intensity (CaRvs167): 1.5
SPOT peptide array binding signal intensity (CaRvs167-3): 27.5
SPOT peptide array binding signal intensity (CaSho1): 15.5
SPOT peptide array binding signal intensity (CaSla1-D1-D2): 56
SPOT peptide array binding signal intensity (CaSla1-D3): 1.5
SPOT peptide array binding signal intensity (ScAbp1): 21
SPOT peptide array binding signal intensity (ScBbc1): 1.75
SPOT peptide array binding signal intensity (ScBem1-D1): 9
SPOT peptide array binding signal intensity (ScBzz1-D1): 26
SPOT peptide array binding signal intensity (ScBzz1-D2): 5.5
SPOT peptide array binding signal intensity (ScCyk3): 10
SPOT peptide array binding signal intensity (ScFus1): 0.5
SPOT peptide array binding signal intensity (ScHof1): ≤ 0
SPOT peptide array binding signal intensity (ScHse1): 99
SPOT peptide array binding signal intensity (ScLsb1): ≤ 0
SPOT peptide array binding signal intensity (ScLsb2): 3
SPOT peptide array binding signal intensity (ScLsb3): 21.5
SPOT peptide array binding signal intensity (ScLsb4): ≤ 0
SPOT peptide array binding signal intensity (ScMyo3): 39.5
SPOT peptide array binding signal intensity (ScMyo5): 20.2
SPOT peptide array binding signal intensity (ScNbp2): 4490
SPOT peptide array binding signal intensity (ScPex13): ≤ 0
SPOT peptide array binding signal intensity (ScRvs167): 0.333
SPOT peptide array binding signal intensity (ScSho1): 33
SPOT peptide array binding signal intensity (ScSla1-D1-D2): 61.5
SPOT peptide array binding signal intensity (ScSla1-D3): 32.8
SPOT peptide array binding signal intensity (SpAbp1-D1): 170
SPOT peptide array binding signal intensity (SpBbc1): 1
SPOT peptide array binding signal intensity (SpBzz1-D1): 332
SPOT peptide array binding signal intensity (SpBzz1-D2): 1.25
SPOT peptide array binding signal intensity (SpCyk3): 1.5
SPOT peptide array binding signal intensity (SpHof1): 37.8
SPOT peptide array binding signal intensity (SpHof1-2): 0.5
SPOT peptide array binding signal intensity (SpHof1-3): 165
SPOT peptide array binding signal intensity (SpHse1): 67.8
SPOT peptide array binding signal intensity (SpLsb1): ≤ 0
SPOT peptide array binding signal intensity (SpLsb4): 30
SPOT peptide array binding signal intensity (SpMyo1): 352
SPOT peptide array binding signal intensity (SpNbp2): 8
SPOT peptide array binding signal intensity (SpPex13): ≤ 0
SPOT peptide array binding signal intensity (SpRvs167): ≤ 0
SPOT peptide array binding signal intensity (SpSla1-D1-D2): 4
SPOT peptide array binding signal intensity (SpSla1-D3): ≤ 0

B2: unnamed (peptide)
chain: RSRRSSFAYPQQVAI
SPOT peptide array binding signal intensity (AgAbp1): 22
SPOT peptide array binding signal intensity (AgBbc1): 64
SPOT peptide array binding signal intensity (AgBem1-D1): 91.5
SPOT peptide array binding signal intensity (AgBzz1-D1): 32
SPOT peptide array binding signal intensity (AgBzz1-D2): 50.5
SPOT peptide array binding signal intensity (AgCyk3): 1
SPOT peptide array binding signal intensity (AgFus1): 200
SPOT peptide array binding signal intensity (AgHof1): 33.5
SPOT peptide array binding signal intensity (AgHse1): 254
SPOT peptide array binding signal intensity (AgLsb1): 2.5
SPOT peptide array binding signal intensity (AgLsb4): 39.5
SPOT peptide array binding signal intensity (AgMyo5): 6.25
SPOT peptide array binding signal intensity (AgNbp2): 39
SPOT peptide array binding signal intensity (AgRvs167): 2.33
SPOT peptide array binding signal intensity (AgSho1): 9
SPOT peptide array binding signal intensity (AgSla1-D1-D2): 63.5
SPOT peptide array binding signal intensity (AgSla1-D3): 4.5
SPOT peptide array binding signal intensity (CaAbp1-D1): 170
SPOT peptide array binding signal intensity (CaAbp1-D2): 152
SPOT peptide array binding signal intensity (CaBbc1): 258
SPOT peptide array binding signal intensity (CaBem1-D1): 20.5
SPOT peptide array binding signal intensity (CaBzz1-D1): 84.5
SPOT peptide array binding signal intensity (CaBzz1-D2): 102
SPOT peptide array binding signal intensity (CaCyk3): 9
SPOT peptide array binding signal intensity (CaFus1): 262
SPOT peptide array binding signal intensity (CaHof1): ≤ 0
SPOT peptide array binding signal intensity (CaHse1): 4.5
SPOT peptide array binding signal intensity (CaLsb1): 1.5
SPOT peptide array binding signal intensity (CaLsb4): 70.5
SPOT peptide array binding signal intensity (CaMyo5): 7.25
SPOT peptide array binding signal intensity (CaNbp2): 130
SPOT peptide array binding signal intensity (CaRvs167): 5.67
SPOT peptide array binding signal intensity (CaRvs167-3): 13.5
SPOT peptide array binding signal intensity (CaSho1): 66.5
SPOT peptide array binding signal intensity (CaSla1-D1-D2): 55
SPOT peptide array binding signal intensity (CaSla1-D3): 2.25
SPOT peptide array binding signal intensity (ScAbp1): 27.5
SPOT peptide array binding signal intensity (ScBbc1): 24.5
SPOT peptide array binding signal intensity (ScBem1-D1): 79.5
SPOT peptide array binding signal intensity (ScBzz1-D1): 37
SPOT peptide array binding signal intensity (ScBzz1-D2): 28
SPOT peptide array binding signal intensity (ScCyk3): 69
SPOT peptide array binding signal intensity (ScFus1): 157
SPOT peptide array binding signal intensity (ScHof1): 0.5
SPOT peptide array binding signal intensity (ScHse1): 644
SPOT peptide array binding signal intensity (ScLsb1): 1
SPOT peptide array binding signal intensity (ScLsb2): 7.5
SPOT peptide array binding signal intensity (ScLsb3): 59
SPOT peptide array binding signal intensity (ScLsb4): 24.5
SPOT peptide array binding signal intensity (ScMyo3): 3.5
SPOT peptide array binding signal intensity (ScMyo5): 8.5
SPOT peptide array binding signal intensity (ScNbp2): 141
SPOT peptide array binding signal intensity (ScPex13): 10
SPOT peptide array binding signal intensity (ScRvs167): 8.33
SPOT peptide array binding signal intensity (ScSho1): 304
SPOT peptide array binding signal intensity (ScSla1-D1-D2): 339
SPOT peptide array binding signal intensity (ScSla1-D3): 20.2
SPOT peptide array binding signal intensity (SpAbp1-D1): 36
SPOT peptide array binding signal intensity (SpBbc1): 3.5
SPOT peptide array binding signal intensity (SpBzz1-D1): 169
SPOT peptide array binding signal intensity (SpBzz1-D2): ≤ 0
SPOT peptide array binding signal intensity (SpCyk3): 1.5
SPOT peptide array binding signal intensity (SpHof1): 93.5
SPOT peptide array binding signal intensity (SpHof1-2): 13
SPOT peptide array binding signal intensity (SpHof1-3): 203
SPOT peptide array binding signal intensity (SpHse1): 168
SPOT peptide array binding signal intensity (SpLsb1): 7.75
SPOT peptide array binding signal intensity (SpLsb4): 59
SPOT peptide array binding signal intensity (SpMyo1): 6.75
SPOT peptide array binding signal intensity (SpNbp2): 91
SPOT peptide array binding signal intensity (SpPex13): 17
SPOT peptide array binding signal intensity (SpRvs167): 8.83
SPOT peptide array binding signal intensity (SpSla1-D1-D2): 3
SPOT peptide array binding signal intensity (SpSla1-D3): 10
